PLC-beta3 inh: blocks human PLC-beta3 enzyme activity; Purified PLC-beta3, fluorogenic substrate, fluorescence; inhibition, % at 12.2 µM; actives 0.18% (n = 370,000); AID 720704; in the data active = inhibition above about 11%;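 also: 0% = median of compound wells on plate and 100% = full blocker control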
Cardio protect: modulators protecting cardiomyocytes from myocardial damage; H9c2 cardiomyocytes, H2O2 injury protection, ATPLite, 2 h; protection from H2O2 cell death, % at 20 µM; AID 588492; actives 0.63% (n = 360,000);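 active = compounds giving at least 50% protection of heart cells from peroxide-induced death in the single-dose screen, raw or plate-pattern-corrected value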;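 also: 0% = DMSO wells with peroxide and 100% = DMSO wells without peroxide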
FAS TE block: FAS thioesterase (human) inhibition. recombinant FAS-TE, OMFH fluorogenic substrate, fluorescence endpoint. inhibition, % at 15 µM. actives 0.67% (n = 360,000). AID 602261;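 active = compounds whose normalised, plate-corrected inhibition of enzyme fluorescence in the single-dose primary screen is 50% or more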;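 also: 0% = DMSO with enzyme and 100% = substrate without enzyme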
PLCg1 inh: inhibitors of human phospholipase C gamma1; inhibition, % at 12.2 µM; purified PLC-gamma1, fluorogenic substrate, fluorescence; actives 0.84% (n = 370,000); in the data active = inhibition above about 9.5%
* = called active by the depositor; · = no result given. Most compounds without a hit are left out; they make up all but 2.2% or so of the library.

SMILES	PLC-beta3 inh	Cardio protect	FAS TE block	PLCg1 inh
Cc1cccc(C(=O)OCC(=O)N(C)C(c2ccccc2)c2ccccc2)c1[N+](=O)[O-]	-7.7	-10.6	47.6	0.6
O=C(COc1ccc([N+](=O)[O-])cc1)Nc1nc(-c2ccccn2)cs1	-26.7	71.3*	18.6	-21.2
O=C1Nc2cnc(Cl)nc2Nc2ccccc21	-2.1	56.2*	3.1	8.0
CC(C)C[C@H](NC(=O)c1nc[nH]c1C(=O)NC1CCN(C(=O)OC(C)(C)C)CC1)C(=O)OC(C)(C)C	3.3	32.7	20.3	-1.0
CCOC(=O)c1cnc(Nc2nc3ccccc3o2)nc1CN1CCN(C)CC1	-22.0	59.9*	-6.1	-15.1
COC(=O)c1ccc(C(C(=O)NCc2ccccc2)N(Cc2cccs2)C(=O)c2cnccn2)cc1 (stereo unspecified)	0.8	76.3*	11.8	1.2
COC(=O)[C@@]12C[C@@H](CC(=O)NCc3ccc(C)o3)C(=O)N(CCc3ccc(OC)c(OC)c3)C1=CCC(C)(C)C2	-5.5	·	·	3.1
COc1ccc2c(c1)Sc1ccc(Cl)cc1N2	-41.1	·	·	-27.0
COc1cc(C(=O)Nc2ccc(NC(=O)c3ccco3)nc2)cc(OC)c1OC	-4.4	52.3*	-8.9	-5.6
CCOc1ccc(C(=O)Nc2cccc(-c3nc4cccnc4o3)c2)cc1Cl	·	50.0*	5.4	·
COc1ccc(CCCNC(=O)C2(C)Cc3c(-c4ccc(NC(C)=O)cc4)ccnc3O2)cc1 (stereo unspecified)	0.4	63.6*	1.3	-0.3
O=S1(=O)c2ccc(Br)cc2OC[C@H](Cc2ccccc2)N1Cc1cn(Cc2ccc(F)cc2)nn1	6.5	·	·	3.7
C=CCN1C[C@H](COC(=O)CSc2ccccc2)Oc2cccc(F)c2S1(=O)=O	-2.7	·	·	0.6
COc1ccc([N+](=O)[O-])cc1NC(=O)CSCc1ccccc1C	2.9	-6.3	48.4	2.5
COc1cc(/C=N/Nc2nc(Nc3ccc(C)cc3)nc(-n3nc(C)cc3C)n2)cc(OC)c1OC	-7.9	57.2*	1.2	-6.0
CN(C)c1ccc(C(C(=O)NCC2CCCO2)N(Cc2ccco2)C(=O)c2snc(C(N)=O)c2N)cc1 (stereo unspecified)	-7.9	52.0*	-3.1	-3.3
Cc1c(C(=O)N/N=C/c2ccccc2Cl)[nH][nH]c1=O	1.1	·	·	-1.1
O=C(N/N=C/c1ccccn1)c1cc(-c2cccc3ccccc23)n[nH]1	-7.1	56.3*	17.5	-3.4
CCCCCCS(=O)[C@H]1CS(=O)(=O)C[C@@H]1S(=O)CCCCCC (stereo partly specified)	10.6*	-1.5	3.2	3.1
CC(C)COC(=O)N1CCCCC1c1cc(C(=O)NCc2ccccc2)no1 (stereo unspecified)	5.5	4.2	10.6	-1.6
O=C(N/N=C/c1ccccn1)c1cc(C2CC2)nc2ccccc12	·	55.4*	0.1	·
CCOc1ccc(N(CC(=O)NC2CCCC2)C(=O)CCC(=O)Nc2nc(C)cs2)cc1	-3.3	2.9	-5.7	0.8
CCn1ncc2c1C(=O)NC1c3ccccc3C(=O)N21 (stereo unspecified)	-6.4	59.1*	-3.8	-2.1
CCCCC(=O)N(C)c1c(C)nc2ccc(C(=O)N3CCCCC3)cn12	-3.9	-1.4	-3.9	-5.7
CC(C)(C)CCNc1nc(-c2ccccn2)nnc1-c1ccccc1	1.0	·	·	1.1
SMILES	PLC-beta3 inh	Cardio protect	FAS TE block	PLCg1 inh
CC(C)C[C@@H](CN1CCC[C@@H]1CN1C(=O)C(=O)NC[C@@H]1Cc1ccccc1)N1C[C@H](Cc2ccccc2)N(CC2CCCCCC2)C(=O)C1=O	13.3*	-9.2	5.1	4.3
COC(=O)N1CCCC1c1cccc2[nH]cc(C)c12 (stereo unspecified)	-6.1	·	·	-6.7
CCOc1ccccc1NC(=O)N1CCCC1C(=O)NCc1cccs1 (stereo unspecified)	-3.4	-1.0	-0.6	1.5
O=S(=O)(O)c1cccc2c(N=Nc3ccc(O)c4ncccc34)cccc12	·	-10.7	75.0*	·
O=C(NC1CCCCC1)C(c1ccc2ncccc2c1)N(Cc1ccco1)C(=O)c1ccc2c(c1)OCCO2 (stereo unspecified)	5.8	55.8*	10.7	-35.7
CN1Cc2nnn(Cc3ccccc3)c2-c2cc(N3CCCCC3)ccc2S1(=O)=O	-421.1	·	·	-379.9
O=C(NC1CCCCC1)C(c1ccc2ncccc2c1)N(Cc1cccs1)C(=O)c1cccs1 (stereo unspecified)	0.5	51.3*	12.5	-0.7
COc1cc(/C=c2\s/c(=C(/C#N)C(=O)N3CCCC3)n(-c3ccccc3)c2=O)ccc1O	-19.1	58.2*	-16.3	-14.2
O=C(CSc1nc2ccccc2c(=O)n1-c1ccccc1F)Nc1ccc2c(c1)CCC2	4.2	-3.1	25.6	-2.7
Cc1cc(C)nc(SCc2ccc(C(=O)N/N=C/c3ccncc3)cc2)n1	-4.4	-4.5	-7.5	1.4
CC(C)C[C@H]1CN([C@@H](Cc2ccc(O)cc2)CN2CCC[C@@H]2CN2C(=O)C(=O)NC[C@@H]2Cc2ccccc2)C(=O)C(=O)N1CC1CCCCC1	5.1	4.5	14.5	13.0*
O=c1c2cc3cc(Cl)ccc3nc2ncn1Cc1ccc(Oc2ccccc2)cc1	-4.5	·	·	-5.5
CCCCN(C=O)c1c(CC)nc2ccc(C(=O)N3CCN(C(=O)c4ccco4)CC3)cn12	-7.4	5.6	-2.8	-6.6
CC1(C)N=C(N)N=C(N)N1c1ccc(CCCCc2ccccc2)cc1	4.5	-18.4	-7.8	10.5*
CCCC(=O)N(c1ccc2oc(=O)sc2c1)S(=O)(=O)c1ccccc1	-0.7	56.5*	5.2	-3.6
COc1ccccc1CNc1nc(Oc2cccc(F)c2)c2sccc2n1	1.0	-5.6	25.6	3.0
COc1ccc(C(=O)OCC(O)COC(=O)c2ccc(OC)cc2)cc1	-8.3	-0.6	4.2	-0.3
C[C@@H]1CCC(=O)N(C[C@@H](C)CSc2ccccc2)CC1	7.2	2.4	1.0	10.9*
COc1ccc(CCNC(=O)c2ccc3c(c2)ncn3C2CCCCC2)cc1	0.2	·	·	1.9
COc1cccc(C(N)=O)c1OC(=O)Cc1ccccc1F	-116.3	1.7	-2.0	-87.9
O=C(CSc1nnc(-c2cnccn2)n1-c1ccccc1)c1ccc(F)cc1	-0.3	·	·	-2.1
Cc1ccc(S(=O)(=O)N2CCN(C(=O)CCc3nc4ccccc4c(=O)[nH]3)CC2)c(C)c1	-5.8	72.0*	-2.4	-2.3
CC(/C=C/c1cccc([N+](=O)[O-])c1)=N/NC(=O)c1cccnc1	1.1	39.4	-2.6	-1.9
Nc1[nH]c2cc(C(F)(F)F)ccc2c1C(=O)NCc1ccc(F)cc1	-3.3	·	·	-1.1
COCCCNC(=O)C[C@H]1C[C@@]2(C(=O)OC)C(=C[C@H](C(C)C)O[C@@H]2C2CC2)N(Cc2ccc3c(c2)OCO3)C1=O	3.1	·	·	-0.7
COc1ccc(-c2nnc(-c3cc(OC)c(OC)c(OC)c3)o2)cc1OC	-285.6	58.2*	-1.5	-222.6
CC(=O)c1ccccc1OCCCN1CCCCC1	1.1	52.6*	-6.7	-0.6

Source: PubChem BioAssay (several laboratories)
